Test results published in PubChem BioAssay AID594 (National Center for Advancing Translational Sciences (NCATS), 2007).
Among all 59,000 compounds or so, about 30 (0.05%) were called active. Rule as the data show it: active = max dye-equivalent concentration above about 11 nM; inconclusive = between about 1.1 nM and that limit; inactive = weaker than that. The list comes from a sample in which actives are over-represented; it also holds similar structures and randomly drawn compounds.

experiment: qHTS Assay for Spectroscopic Profiling in Rhodamine Spectral Region; settings: Rhodamine-region fluorescence, 547/598 nm, Tris buffer; stronger effect = higher value
Excerpt: NIH Molecular Libraries Screening Centers Network [MLSCN] NIH Chemical Genomics Center [NCGC] […] Occasionally, the artifactual effect may originate from the compound#s own spectral or other biophysical properties which generally tend to track its assay concentration. Pre-screening/profiling the library with respect to the compounds# spectral properties should help one exclude false positives early on. While the most informative fluorescent profiling data set is obtained by performing a full excitation and emission scan of each well by using a monochromator-based plate reader, such an approach is practical only on a very limited scale as scanning each well requires long time. An alternative approach, applied here, is to perform plate reader scans using selected excitation and emission wavelength pairs to generate a multidimensional relational database that correlates compound concentration and the respective relative fluorescence intensity at a given wavelength set. A standard curve of rhodamine present on each plate as six-point concentration series, was used to compute a normalized fluorescence response, termed dye-equivalent concentration, for each compound at each concentration.
NCGC Assay Protocol Summary: Buffer: 100 mM Tris buffer, pH 8.0 Dye standard plate: The wells in columns 1 through 4 of a Kalypsys polypropylene 1536-well compound plate were filled with standard solutions of fluorophore corresponding to the spectral region of interest. Solutions of rhodamine were placed in the following wells: E1, F1: 3 mM, E2, F2: 300 uM, E3, F3: 30 uM, E4, F4: zero (DMSO), G1, H1: 3 uM, G2, H2: […], G3, H3: 300 nM, G4, H4: zero (DMSO). Assay Steps: Six uL of buffer were dispensed to 1536-well Greiner black plates. Compounds and dye standards (23 nL) were transferred via Kalypsys PinTool. The plates were incubated for 15 min at room temperature, and then read on ViewLux (Perkin-Elmer) High-throughput CCD imager using 547 nm and 598 nm excitation and emission filter set. Keywords: NIH Roadmap, MLSCN, MLI, MLSMR, qHTS, NCGC, Rhodamine , Fluorescent Profiling.

Row | SMILES | max dye-equivalent concentration
1 | Cc1ccc2c(c1)c1ncn(CCC3=CCCCC3)c(=O)c1n2C | inactive
2 | CCCC1CC(C)(C(=O)Cn2[nH]c(=O)ccc2=O)OC1=O (stereo unspecified) | inactive
3 | O=C1CCCc2c1[nH]c1ccc(Br)cc21 | inactive
4 | CS(=O)(=O)N1CCC2(CC1)CN(c1ccncc1)C2 | inactive
5 | Cc1ccc(C)c(S(=O)(=O)N2CC(=O)Nc3ccccc32)c1 | inactive
6 | CC(=O)c1cccc(NC(=O)N2CCCC2C(=O)NCCC(C)C)c1 (stereo unspecified) | inactive
7 | COc1ccc2c(c1)CCc1c(C(=O)N3CCc4ccccc4C3)noc1-2 | inactive
8 | S=c1[nH]nc(SCc2ccccc2Cl)c2[nH]cnc12 | inactive
9 | CCOC(=O)c1sc(=S)n2c1[nH]c(=O)c1ccc(C(=O)OC)cc12 | inactive
10 | CC(C)C[C@H](NC(=O)Nc1cccc(C(F)(F)F)c1)C(=O)O | inactive
11 | COc1ccc2[nH]c3c(=O)n(Cc4ccco4)cnc3c2c1 | inactive
12 | OCc1n[nH]c(CO)n1 | inactive
13 | COc1ccc(CNC(=O)c2c(C)cc(=O)oc2C)cc1OC | inactive
14 | COCCn1c(=O)c(-c2cccs2)nc2cncnc21 | inactive
15 | CC(C)C(c1nnnn1CCc1ccccc1)N1CCN(C(=O)c2ccco2)CC1 (stereo unspecified) | inactive
16 | Cc1ccccc1N1CC(c2nc3ccccc3[nH]2)CC1=O (stereo unspecified) | inactive
17 | Cc1cc(=O)cc(C)[nH]1 | inactive
18 | Cc1ccc(/C(=C/CN2CCCC2)c2ccccn2)cc1 | inactive
19 | COc1ccc(CCNC(=O)c2cc3sccc3n2C)cc1OC | inactive
20 | Oc1ccc(Cn2cc[nH]c2=S)cc1 | inactive
21 | Cn1c(SCC(=O)Nc2cccc(O)c2)nnc1-c1ccc(S(=O)(=O)N2CCOCC2)cc1 | inactive
22 | CC1Cc2ccccc2N1C(=O)CSc1nc2ccccc2o1 (stereo unspecified) | inactive
23 | CC(C)NC(=O)N1CC[C@@]2(CCCN(C(=O)c3cccc(F)c3)C2)C1 | inactive

Row | SMILES | max dye-equivalent concentration
24 | CCNc1nc(N)nc(Oc2ccc(OCC)nn2)n1 | inactive
25 | CCc1ccccc1NC(=O)CSc1nnc([C@@H](NC(=O)OC(C)(C)C)C(C)C)o1 | inactive
26 | O=C(O)c1cscn1 | inactive
27 | O=C(COc1ccc(F)cc1)N(CC1=CCS(=O)(=O)C1)c1ccccc1 | inactive
28 | CCN(CC)CCNC(=O)C1c2ccccc2C(=O)N(C)C1c1cn(C)c2ccccc12 (stereo unspecified) | inactive
29 | NC(=O)CSc1oc(-c2cccs2)nc1S(=O)(=O)c1ccccc1 | inactive
30 | COc1ccccc1C(=O)N1CCNC(=O)C1CC(=O)Nc1ccc(Cl)cc1 (stereo unspecified) | inactive
31 | Cn1c(=O)cc(OCCCC(=O)N2CCN(Cc3ccc4c(c3)OCO4)CC2)c2ccccc21 | inactive
32 | CC1(C)CC(O)C(CCC(O)c2ccccc2)C(C)(C)N1 (stereo unspecified) | inactive
33 | COc1cc(OC)c(C(=O)Nc2ccc(N(C)C)cc2)cc1OC | inactive
34 | COc1ccc(N=Cc2c(O)[nH]c3ccccc23)cc1OC | inactive
35 | COCCNC(=O)CSc1nc2c(n1-c1ccccc1)CCCC2 | inactive
36 | O=C(Nc1c(-c2ccccc2)nc2c(Br)cc(Br)cn12)c1ccco1 | inactive
37 | O=C(CCCC(=O)N(CC(=O)NC1CCCC1)Cc1ccccc1Cl)Nc1ccccn1 | inactive
38 | C/C(=N\O)C1(C)N(O)C(C)(C)C(c2ccc(Br)cc2)=[N+]1[O-] (stereo unspecified) | inactive
39 | Brc1ccc(Nc2c3c(nc4ncnn24)CCC3)cc1 | inactive
40 | O=C(c1csnn1)N1CCC[C@@]2(CCN(c3cccc(-c4ccccc4)c3)C2)C1 | inactive
41 | Cn1c(=S)c2[nH]c(SCCCc3ccccc3)nc2n(C)c1=O | inactive
42 | CCOC(=O)CSc1nncc2ccc(OC)c(OC)c12 | inactive
43 | CCOc1ccc2c(c1)cc(CN(C(=O)CC)C1CCCCC1)c1nnnn12 | inactive
44 | O=C(c1cc(C(F)(F)F)cc(C(F)(F)F)c1)N1CCC[C@@]2(CCN(c3ccccn3)C2)C1 | inactive
45 | CCOc1ccc(-c2cn(S(=O)(=O)c3cccc4nsnc34)nc2N)cc1 | inactive
46 | Cc1ccc(CN2C(=O)CCC2C(=O)NCCCN2CCCCC2C)cc1 (stereo unspecified) | inactive

Row | SMILES | max dye-equivalent concentration
47 | COc1ccc(CC(=O)Nc2nc3n(n2)C(c2ccccc2)CC(=O)N3)cc1OC (stereo unspecified) | inactive
48 | O=C(CSc1nnc(-c2ccc(NS(=O)(=O)c3ccccc3)cc2)o1)NCC1CCCO1 (stereo unspecified) | inactive
49 | COc1ccc(C2C(C(=O)N3CCN(c4ccc(OC)cc4)CC3)c3ccccc3C(=O)N2C)cc1 (stereo unspecified) | inactive
50 | CCNS(=O)(=O)c1ccc(NC(=O)Nc2cccc(C(F)(F)F)c2)cc1 | inactive
51 | CC(=O)O[C@]1(C(C)=O)CC[C@@H]2[C@@H]3C=C(C)C4=CC(=O)CC[C@@]4(C)[C@H]3CC[C@]21C | inactive
52 | COCCn1c(=O)c(C)nc2cnc(N(C)C)nc21 | inactive
53 | CC1=NCCN1S(=O)(=O)c1ccc(Br)c(C)c1 | inactive
54 | O=C(Nc1cccnc1)c1noc2c1CCCCC2 | inactive
55 | CC1=Nn2c(nnc2-c2ccccc2)SC1 | inactive
56 | O=C(NCc1ccccc1)C1C(=O)N(Cc2ccccc2)C(=O)C1C1(O)CCCC1 (stereo unspecified) | inactive
57 | CCOC(=O)c1sc(NC(=O)CSc2nnc(-c3ccco3)o2)c(C(=O)OCC)c1C | inactive
58 | CCOC(=O)N1CCN(S(=O)(=O)c2cc(Br)cc3c2N(C(=O)C2CC2)CC3)CC1 | inactive
59 | CCOC(=O)C1CCCN(Cc2nc(N)nc(Nc3ccc(C)cc3)n2)C1 (stereo unspecified) | inactive
60 | CN1CCN(c2ncc3nc(-c4ccc(Cl)cc4)c(=O)n(-c4ccccc4)c3n2)CC1 | inactive
61 | O=C1OC(NC(=O)c2ccccc2)C(N2CCOCC2)=C1Cl (stereo unspecified) | inactive
62 | CCOCCN(C=O)c1cccc(OC)c1 | inactive
63 | CCOP1(=O)C=C(C(C)(C)C)OC1c1ccc(F)cc1 (stereo unspecified) | inactive
64 | Cc1[nH]c(N)nc(=S)c1CCCNc1ccccc1 | inactive
65 | Cc1oc(-c2cccc(Cl)c2)[n+]([O-])c1C | inactive
66 | CCC(=O)Nc1sc(C(=O)N2CCCCC2)c(C)c1C#N | inactive
67 | CC(=O)NC(Cc1ccc(F)cc1)C(=O)O (stereo unspecified) | inactive
68 | CN(C)CCCNc1c2c(c(C#N)c3nc4ccccc4n13)CCC2 | inactive
69 | COCCn1c(=O)c(CCc2ccccc2)nc2cnc(N3CCNCC3)nc21 | inactive

Row | SMILES | max dye-equivalent concentration
70 | C[C@]1(O)CC[C@H]2[C@H]3CC=C4N5CCN=C5CC[C@@]4(C)[C@H]3CC[C@@]21C | inactive
71 | CC(C)OC(=O)C(C#N)c1nc2ccccc2nc1N1CCN(Cc2ccccc2)CC1 (stereo unspecified) | inactive
72 | CCn1c(-c2cc(OC)ccc2OC)csc1=Nc1c(C)n(C)n(-c2ccccc2)c1=O | inactive
73 | CCc1cccc2c3c([nH]c12)C(CC)(CC(=O)O)OCC3 (stereo unspecified) | inactive
74 | COc1ccc(CC(=O)n2nc(-c3cccnc3)nc2N)cc1 | inactive
75 | CCOC(=O)c1c(C)c(C(=O)NCCc2ccc(S(N)(=O)=O)cc2)c(C)n1CC | inactive
76 | O=C(CN1CCN(S(=O)(=O)/C=C/c2ccccc2)CC1)NC(=O)NCc1ccco1 | inactive
77 | Nc1nnnn1/N=C/c1cccs1 | inactive
78 | O=C(CNS(=O)(=O)c1cccc(C(F)(F)F)c1)Nc1ccccc1F | inactive
79 | O=C(CN1CCN(c2ccccn2)CC1)NCc1cccs1 | inactive
80 | COc1cc(C2C(C(=O)c3sc(C)nc3C)=C(O)C(=O)N2CCN(C)C)cc(OC)c1OC (stereo unspecified) | inactive
81 | CCOC(=O)C1=C(CNC2CCCCC2)NC(=O)NC1c1cc(C)ccc1C (stereo unspecified) | inactive
82 | O=C(O)c1c(Br)c(Br)c(Br)c(Br)c1C1c2ccc(O)cc2Oc2cc(O)ccc21 | 11 nM (active)
83 | Cc1cc(N2CCCC2=O)cc(C)c1S(N)(=O)=O | inactive
84 | O=c1c(-c2ccc(F)cc2)nc2cnc(N3CCOCC3)nc2n1-c1ccccc1 | inactive
85 | C=CCc1cccc2cc(C(=O)N3CCN(C(=O)OCC)CC3)c(=O)oc12 | inactive
86 | CC1C=CCC2C(=O)N(c3cccc(C(=O)N4CCCCCC4)c3)C(=O)C12 (stereo unspecified) | inactive
87 | CCC(C)(C)n1nnnc1C(c1cccs1)N1CCN(c2nc3ccccc3s2)CC1 (stereo unspecified) | inactive
88 | Cc1cc(Cl)ccc1OCC(=O)Oc1c(Cl)c(Cl)c(Cl)c(Cl)c1Cl | inactive
89 | CCN(CCCNC(=O)C1CCN(S(=O)(=O)c2cnc[nH]2)CC1)c1ccccc1 | inactive
90 | O=C(O)CCC(=O)Nc1ccc(N2CCOCC2)cc1 | inactive
91 | Cn1c(=O)c2c(nc(N3CCCCCC3)n2CC(O)COc2ccc(Cl)cc2)n(C)c1=O (stereo unspecified) | inactive
92 | Nc1nc(N)c2[nH]c(CNc3ccc(C(=O)O)cc3)nc2n1 | inactive

Row | SMILES | max dye-equivalent concentration
93 | Cc1cc2nc(-c3ccc(NC(=O)c4cccnc4)cc3)oc2cc1C | inactive
94 | COc1ccc2oc(=O)c(C(=O)N3CCN(c4ccccc4F)CC3)cc2c1 | inactive
95 | COc1ccc(C(CNC(=O)c2cccnc2SC)N2CCOCC2)cc1 (stereo unspecified) | inactive
96 | CCOC(=O)COc1ccc(Cl)cc1C1NC(=O)NC(C)=C1C(C)=O (stereo unspecified) | inactive
97 | CCNc1ncc2ncc(=O)n(Cc3cccc(OC)c3)c2n1 | inactive
98 | CCc1ccccc1NC(=O)CSc1nnc([C@@H](NC(=O)OC(C)(C)C)C(C)CC)o1 (stereo partly specified) | inactive
99 | CCO/C([O-])=N/c1c[n+](N2CCOCC2)no1 | inactive
100 | c1ccc2c(CNn3cnnc3)cccc2c1 | inactive
101 | CCC(C(=O)Nc1ncccn1)(C(F)(F)F)C(F)(F)F | inactive
102 | COC(=O)NC1(C(F)(F)F)NC(=O)N(C2CCCCC2)C1=O (stereo unspecified) | inactive
103 | O=C(CCn1c(=O)oc2ccccc21)Nc1ccon1 | inactive
104 | CC(C)C(=O)N1CCN(CCN=CC2=C(O)CC(c3ccco3)CC2=O)CC1 (stereo unspecified) | inactive
105 | COc1ccc(S(=O)(=O)N2CCCC2)c(C)c1C | inactive
106 | O=C(COC(=O)c1ccc2c(c1)OCCO2)NCc1ccccc1 | inactive
107 | CC1CC(c2ccccc2)n2nc(NC(=O)c3cccs3)nc2N1 (stereo unspecified) | inactive
108 | CC1(C)Cc2c(C#N)c(SCc3nc4ccccc4[nH]3)nc(N3CCOCC3)c2CO1 | inactive
109 | C=C(Br)CN1CCN(CC(=C)Br)CC1 | inactive
110 | COc1ccc(S(=O)(=O)N2CCCC(C(=O)Nc3ccc(NC(=O)c4ccccn4)cc3)C2)cc1 (stereo unspecified) | inactive
111 | O=C(Nc1ccc2c(c1)OCCO2)C1CCCN(c2ncccn2)C1 (stereo unspecified) | inactive
